# The source made the active and inactive calls.
# Experiments:
# [1] = molecular target: Albumin (Bos taurus) (UniProt P02769); assay: bovine serum albumin binders on microarray, profiling panel, artefact control for SMM control protein annotation, biochemical, small-molecule microarray, Alexa647 label, 635/667 nm fluorescence (AID 1118); conditions: BSA-A647 binding, fluorescence 635 nm, higher = more signal;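 note: score merges 667 nm emission intensity and signal-to-noise per printed compound spot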
# [2] = small-molecule microarray binders of probe aXIP, primary screen, biochemical, NeuroSMM set, 635/667 nm fluorescence (AID 1119); conditions: higher = more signal, called active from +8 up or from −8 down;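 note: probe is the protein aXip251-270 applied at 1 µg/mL to compound-printed slides; binding of probe to printed compounds measured as 667 nm fluorescence plus signal to noise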
# [3] = small-molecule binders of probe aNOTCH3, primary screen, biochemical, small-molecule microarray, 635/667 nm fluorescence (AID 1120); conditions: higher = more signal;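 note: probe is a biotin-tagged antibody raised against NOTCH3 rather than NOTCH3 protein; score merges spot fluorescence near 667 nm with spot signal to noise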
# [4] = small-molecule binders of probe aNOTCH2, primary screen, biochemical, small-molecule microarray, 635/667 nm fluorescence (AID 1121); conditions: higher = more signal;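 note: score merges feature fluorescence read at 667 nm with its signal to noise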
# [5] = molecular target: Carbonic anhydrase 2 (Homo sapiens) (UniProt P00918); assay: CAII small-molecule binders, profiling panel, biochemical, small-molecule microarray, Alexa647-labelled CAII (AID 1122); conditions: CAII-A647 binding fluorescence, higher = more signal
# [6] = COS7 lysate on small-molecule microarray, probe aHis, 635 nm (AID 1123); conditions: COS7 cell lysate, fluorescence, higher = more signal;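 note: z-score combines 667nm fluorescence intensity with signal-to-noise per printed compound spot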
# [7] = compound binding in COS7 lysate, probe aLAP1, primary screen, cell lysate, small-molecule microarray (AID 1124); conditions: probe aLAP1, fluorescence, higher = more signal;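 note: lysate comes from COS7 cells expressing LAP1 and is applied at 0.3 µg/mL; score merges spot fluorescence near 667 nm with signal-to-noise over triplicate slides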
# [8] = tested on: Sam68 (KHDRBS1); assay: Sam68 small-molecule binders, primary screen, biochemical, small-molecule microarray, 635 nm fluorescence (AID 1125); conditions: small-molecule microarray binding, higher = more signal;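 note: score merges 667 nm channel intensity with signal to noise over triplicate slides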
# [9] = tested on: Chordin-like protein 2 (CHRDL2); assay: CHRDL2 small-molecule binders, primary screen, biochemical, small-molecule microarray, 635 nm fluorescence (AID 1126); conditions: small-molecule microarray binding, fluorescence 635 nm; higher = more signal;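 note: printed compound slides probed with Chrdl2 protein at 4 µg/mL for 1 h at 4 C; score merges 667 nm emission intensity with signal to noise over three replicate slides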
# [10] = molecular target: Concanavalin-A (Canavalia ensiformis) (UniProt P02866); assay: ConA small-molecule binders, primary screen, artefact control for SMM control protein annotation, biochemical, small-molecule microarray, Alexa647 label, 635 nm (AID 1127); conditions: ConA-A647 binding fluorescence, higher = more signal;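 note: z combines 667 nm emission intensity with signal-to-noise across three replicate slides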
# [11] = anti-His antibody binders, primary screen, artefact control for SMM control protein annotation, biochemical, small-molecule microarray, 635 nm fluorescence (AID 1128); conditions: anti-His Alexa647 antibody binding, higher = more signal;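 note: score merges feature fluorescence with signal-to-noise for each printed compound spot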
# [12] = tested on: Human papillomavirus type 1a E7 protein (residues 1-88); assay: HPV1a E7 small-molecule binders, primary screen, biochemical, small-molecule microarray, residues 1-88, 635 nm (AID 1129); conditions: small-molecule microarray binding, fluorescence 635 nm; higher = more signal
# [13] = molecular target: Focal adhesion kinase 1 (Homo sapiens) (UniProt Q05397); assay: small-molecule microarray binders of FAK, primary screen, biochemical, 635/667 nm fluorescence, BSA, DTT (AID 1130); conditions: PTK2 binding, 635 nm fluorescence, higher = more signal;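 note: composite of spot emission at 667 nm and signal to noise over triplicate slides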
# [14] = tested on: Fibrinogen (Alexa647-labelled); assay: fibrinogen binders on compound microarrays, profiling panel, artefact control for SMM control-protein annotation, biochemical, small-molecule microarray, 635/667 nm fluorescence (AID 1131); conditions: fibrinogen-A647 binding fluorescence, higher = more signal;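 note: z-score merges 667 nm fluorescence with per-spot signal-to-noise over triplicate slides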
# [15] = molecular target: Follistatin (Homo sapiens) (UniProt P19883); assay: follistatin binders on small-molecule microarrays, primary screen, biochemical, small-molecule microarray, 635/667 nm fluorescence (AID 1132); conditions: FST binding, 635 nm fluorescence, higher = more signal
# [16] = molecular target: Fibroblast growth factor 2 (Homo sapiens) (UniProt P09038); assay: FGF2 binders on small-molecule microarrays, primary screen, biochemical, small-molecule microarray, 635/667 nm fluorescence (AID 1133); conditions: small-molecule microarray binding, FGF2, fluorescence 635/667; higher = more signal
# [17] = mitochondrial membrane potential change in A549 cells, profiling panel, cell-based, JC-1 fluorescence, basal, 24 h, 100 nL (AID 1138); conditions: higher = more signal;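 note: A549 lung adenocarcinoma cells under basal conditions with no added stimulus; test concentration not given here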
# [18] = tested on: Lefty1; assay: Lefty1 binders on small-molecule microarrays, primary screen, biochemical, small-molecule microarray, 635/667 nm fluorescence (AID 1139); conditions: small-molecule microarray binding, fluorescence 635/667; higher = more signal
# [19] = tested on: wheat germ agglutinin (Triticum aestivum), Alexa647-labelled; assay: wheat germ agglutinin binders on compound microarrays, profiling panel, artefact control for SMM control-protein annotation, biochemical, small-molecule microarray, 635/667 nm fluorescence (AID 1140); conditions: WGA-A647 binding, 635 nm fluorescence, higher = more signal;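 note: score merges 667 nm feature emission with signal to noise over triplicate slides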
# [20] = molecular target: Luciferin 4-monooxygenase (Photinus pyralis) (UniProt P08659); assay: firefly luciferase enzyme inhibitors, primary screen, biochemical, luminescence, purified enzyme, 2006 set (AID 1141); conditions: SteadyGlo luminescence, 30 min, higher = more signal, called active from +8 up or from −8 down;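 note: cell-free assay with purified firefly luciferase at 100 ng per well in PBS; test concentration not given here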
# Luciferin 4-monooxygenase (Photinus pyralis), sequence (P08659 whole entry, looked up): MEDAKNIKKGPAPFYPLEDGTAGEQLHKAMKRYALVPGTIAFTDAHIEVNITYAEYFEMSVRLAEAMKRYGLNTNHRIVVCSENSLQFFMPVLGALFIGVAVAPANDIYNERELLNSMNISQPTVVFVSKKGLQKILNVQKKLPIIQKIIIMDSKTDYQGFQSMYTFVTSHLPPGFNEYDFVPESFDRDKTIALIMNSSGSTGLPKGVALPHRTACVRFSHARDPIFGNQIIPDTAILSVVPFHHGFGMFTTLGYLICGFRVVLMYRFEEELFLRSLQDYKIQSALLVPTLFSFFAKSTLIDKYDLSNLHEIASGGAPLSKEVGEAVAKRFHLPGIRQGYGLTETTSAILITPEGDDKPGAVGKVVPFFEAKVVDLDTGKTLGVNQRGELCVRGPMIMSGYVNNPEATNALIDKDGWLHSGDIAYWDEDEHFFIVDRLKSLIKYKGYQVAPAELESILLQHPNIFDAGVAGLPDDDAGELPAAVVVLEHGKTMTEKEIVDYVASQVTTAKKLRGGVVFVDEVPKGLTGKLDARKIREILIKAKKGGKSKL
# Albumin (Bos taurus), sequence (P02769 whole entry, looked up): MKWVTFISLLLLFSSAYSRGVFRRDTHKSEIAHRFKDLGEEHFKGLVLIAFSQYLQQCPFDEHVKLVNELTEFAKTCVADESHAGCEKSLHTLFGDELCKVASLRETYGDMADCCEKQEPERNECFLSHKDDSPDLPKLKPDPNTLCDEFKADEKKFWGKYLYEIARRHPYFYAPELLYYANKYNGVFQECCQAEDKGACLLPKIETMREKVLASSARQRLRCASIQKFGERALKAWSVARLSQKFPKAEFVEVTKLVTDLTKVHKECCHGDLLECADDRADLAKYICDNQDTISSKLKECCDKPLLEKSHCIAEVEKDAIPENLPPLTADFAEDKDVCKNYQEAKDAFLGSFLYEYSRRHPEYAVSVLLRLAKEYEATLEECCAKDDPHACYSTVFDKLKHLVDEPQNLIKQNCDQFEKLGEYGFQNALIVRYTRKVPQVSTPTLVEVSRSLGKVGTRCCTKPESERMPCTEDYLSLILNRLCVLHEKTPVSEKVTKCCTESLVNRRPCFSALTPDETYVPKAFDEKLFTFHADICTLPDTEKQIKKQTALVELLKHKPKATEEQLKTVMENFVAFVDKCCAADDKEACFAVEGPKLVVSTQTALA
# Concanavalin-A (Canavalia ensiformis), sequence (P02866 whole entry, looked up): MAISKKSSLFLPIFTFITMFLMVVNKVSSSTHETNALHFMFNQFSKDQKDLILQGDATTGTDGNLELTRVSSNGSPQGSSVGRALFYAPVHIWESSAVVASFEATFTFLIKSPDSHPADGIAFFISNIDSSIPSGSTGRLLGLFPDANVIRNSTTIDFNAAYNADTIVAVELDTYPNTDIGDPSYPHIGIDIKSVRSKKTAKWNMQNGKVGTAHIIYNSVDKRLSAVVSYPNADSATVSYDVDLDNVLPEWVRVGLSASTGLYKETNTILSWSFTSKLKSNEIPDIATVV
# Follistatin (Homo sapiens), sequence (P19883 whole entry, looked up): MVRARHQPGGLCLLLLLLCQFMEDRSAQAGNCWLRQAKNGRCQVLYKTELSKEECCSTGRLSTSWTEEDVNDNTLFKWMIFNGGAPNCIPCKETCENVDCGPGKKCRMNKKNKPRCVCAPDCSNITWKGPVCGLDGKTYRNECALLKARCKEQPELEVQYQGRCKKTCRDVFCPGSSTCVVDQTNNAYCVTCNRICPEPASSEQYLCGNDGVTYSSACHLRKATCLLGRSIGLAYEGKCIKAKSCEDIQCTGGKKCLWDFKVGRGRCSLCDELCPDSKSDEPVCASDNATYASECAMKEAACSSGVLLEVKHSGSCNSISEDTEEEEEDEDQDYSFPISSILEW
# Fibroblast growth factor 2 (Homo sapiens), sequence (P09038 whole entry, looked up): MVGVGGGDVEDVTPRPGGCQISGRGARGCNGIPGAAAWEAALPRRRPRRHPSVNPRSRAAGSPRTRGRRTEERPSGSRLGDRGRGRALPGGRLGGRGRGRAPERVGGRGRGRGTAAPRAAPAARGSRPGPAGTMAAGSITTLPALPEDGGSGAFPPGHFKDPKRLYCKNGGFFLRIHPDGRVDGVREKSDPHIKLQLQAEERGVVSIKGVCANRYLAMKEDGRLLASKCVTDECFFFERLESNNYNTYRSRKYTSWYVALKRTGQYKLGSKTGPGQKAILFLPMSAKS
# Focal adhesion kinase 1 (Homo sapiens), sequence (Q05397 whole entry, looked up): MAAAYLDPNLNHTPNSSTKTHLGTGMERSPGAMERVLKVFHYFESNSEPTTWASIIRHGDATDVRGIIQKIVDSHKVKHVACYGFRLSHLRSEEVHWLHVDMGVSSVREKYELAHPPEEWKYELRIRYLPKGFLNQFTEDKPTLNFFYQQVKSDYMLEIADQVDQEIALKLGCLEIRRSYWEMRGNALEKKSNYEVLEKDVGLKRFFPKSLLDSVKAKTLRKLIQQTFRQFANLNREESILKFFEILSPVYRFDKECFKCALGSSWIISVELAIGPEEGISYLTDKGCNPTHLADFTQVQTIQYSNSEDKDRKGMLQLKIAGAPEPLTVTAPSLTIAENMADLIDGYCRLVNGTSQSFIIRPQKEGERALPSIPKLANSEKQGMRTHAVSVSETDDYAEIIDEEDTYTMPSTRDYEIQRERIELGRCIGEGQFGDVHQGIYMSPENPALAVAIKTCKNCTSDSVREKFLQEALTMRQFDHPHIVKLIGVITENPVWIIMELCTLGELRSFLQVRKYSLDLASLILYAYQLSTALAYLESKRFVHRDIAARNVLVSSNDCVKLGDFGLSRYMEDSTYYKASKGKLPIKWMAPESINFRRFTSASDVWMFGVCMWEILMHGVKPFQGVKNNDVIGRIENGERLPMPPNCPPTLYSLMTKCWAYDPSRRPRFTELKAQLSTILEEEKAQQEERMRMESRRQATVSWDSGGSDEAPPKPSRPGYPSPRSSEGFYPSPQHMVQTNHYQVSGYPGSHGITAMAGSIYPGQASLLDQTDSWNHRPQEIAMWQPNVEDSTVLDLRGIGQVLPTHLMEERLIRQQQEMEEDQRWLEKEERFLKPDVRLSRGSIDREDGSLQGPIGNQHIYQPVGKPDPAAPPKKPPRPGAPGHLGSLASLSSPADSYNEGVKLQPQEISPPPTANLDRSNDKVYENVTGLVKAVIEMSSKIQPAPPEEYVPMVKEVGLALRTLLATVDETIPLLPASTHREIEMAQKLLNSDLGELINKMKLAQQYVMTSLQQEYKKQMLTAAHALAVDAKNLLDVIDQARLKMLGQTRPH
SMILES,composite z-score [1],composite Z-score [2],composite z-score [3],composite z-score [4],composite z-score [5],composite z-score [6],composite z-score [7],composite z-score [8],composite z-score [9],composite z-score [10],composite z-score [11],composite z-score [12],composite z-score [13],composite z-score [14],composite z-score [15],composite z-score [16],z-score [17],composite z-score [18],composite z-score [19],z-score [20]
O=C1C2C=CC(C(O)c3c(F)cccc3Cl)N(Nc3ccccc3F)C2C(=O)N1c1ccccc1 (stereo not given),0.913,-0.145 (inactive),0.185,-0.0216,0.691,1.67,0.497,1.21,-0.534,0.972,0.236,1.23,0.631,0.926,1.09,0.793,0.353,-0.199,0.702,-0.059 (inactive)
[N-]=[N+]=Nc1ccccc1[C@H]1OC(c2ccc(OCCCO)cc2)=N[C@@]1(CCS(=O)(=O)c1ccccc1)C(=O)NCc1ccccc1,0.307,-0.0549 (inactive),0.318,-0.037,0.684,2.3,0.403,1.32,-0.164,0.94,1.18,1.24,0.341,1.04,1.34,0.694,0.727,0.152,0.697,-7.61 (inactive)
[N-]=[N+]=Nc1ccccc1C[C@]1(C(=O)N2CCCCC2)COC(c2ccc(OCCCO)cc2)=N1,0.715,-0.218 (inactive),0.176,-0.124,0.613,2.74,0.236,1.28,-0.217,0.345,1.33,1.15,0.65,1.01,0.601,-0.0446,0.124,0.308,0.523,-6.97 (inactive)
O=C1OCC=C[C@H]2OC34C=CCN(Cn5nnc6ccccc65)C(=O)[C@H]3N(CCCCCO)C(=O)[C@@H]4[C@@H]12 (stereo not given in full),-0.552,0.177 (inactive),-0.211,-0.108,0.9,1.34,0.435,-0.171,-1.87,-0.727,0.181,-0.185,-0.34,-0.566,-0.997,-0.846,-1.47,-0.992,1.25,0.365 (inactive)
O=C1C2C=CC(C(O)C=Cc3ccc([N+](=O)[O-])cc3)N(Nc3ccccc3F)C2C(=O)N1c1ccccc1 (stereo not given),0.868,0.139 (inactive),0.127,-0.147,0.651,2.31,0.885,1.3,0.0612,1.15,1.41,1.23,0.545,0.995,1.11,0.211,-0.607,0.522,1,-0.252 (inactive)
O=C1[C@@]23C=C(Br)[C@H](C[C@@H]2COC3)[C@]12CO2,-0.742,-0.222 (inactive),-0.0187,-0.0176,-0.762,0.638,-0.447,-2.61,-0.323,-1.79,-2.07,-3.63,0.406,-2.79,-0.362,-0.829,-0.096,-0.921,-2.06,-0.0914 (inactive)

# Reference: PubChem BioAssay
